The values below come from PubChem BioAssay (NCATS).

Molecules are shown by their SMILES. Activity calls are given as the source filed them. Calls follow the shape of the dose curve; as a rule, active = well fitted curve in the direction sought with a large enough effect; inconclusive = small, poorly fitted or top-dose-only effect, or another doubt; inactive = no such curve, though single readings can be large or run the other way.

A short description of this test: Cellular Toxicity (caspase-3) BJ (AID 658). The settings on record: BJ fibroblasts, luminescence, normalized: DMSO 0%, staurosporine 100%; series mostly up to 91.7 µM. From the text: NIH Chemical Genomics Center [NCGC]
NIH Molecular Libraries Screening Centers Network [MLSCN]
National Institutes of Environmental Health Sciences [NIEHS]
National Toxicology Program [NTP]
We have developed a 1536-well cell-based assay for quantitative high throughput screening (qHTS) against a number of cell lines to determine in vitro caspase 3/7 activity of small molecules. This particular assay uses BJ cell line which is derived from normal human foreskin fibroblast.
NCGC Assay Protocol Summary:
The Caspase-Glo 3/7 assay (Promega) is a homogeneous method to measure caspase-3 and caspase-7 activities in cultured cells. The quantitation of caspase 3/7 activity is based on the cleavage of a peptide-aminoluciferin substrate. After caspase cleaves the substrate the free aminoluciferin is liberated and serves as the substrate of luciferase, which generates the light. The luminescent signal is proportional to amount of caspase 3/7 activity present.
Using the Caspase-Glo 3/7 assay, the amount of caspase 3/7 activity was measured in the BJ cell line with complete culture medium following compound treatment for 16 hours. The assay was performed in opaque white 1536-well plates. In the screen, staurosporine and tamoxifen were used as positive controls. Library compounds were measured for their ability to cause the activation of caspase 3/7 in the cell line, as reflected by an increase in luminescence signal, in a concentration-dependent manner. Data were normalized to the controls for basal activity (DMSO only) and 100% stimulation (10 uM staurosporine). AC50 values were determined from concentration-response data modeled with the standard Hill equation.
qHTS protocol for caspase 3/7 assay in the BJ cells
[Step] [Parameter] [Value] [Description]
1. Reagent; 5 uL; 1000 the BJ cells/well
2. Time; 5 hr; 37 °C incubation
4. Controls; 23 nL; Tamoxifen 0.23 uM to 100 uM & staurosporine 1.4 pM to 100 uM
5. Time; 16 hr; 37 °C incubation
6. Reagent; 5 uL; Caspase-Glo 3/7 reagent
7. Time; 1 hr; Room Temperature
8. Detection; Luminescence; Viewlux plate reader
Keywords: caspase 3/7, apoptosis, the BJ cell line, luminescence, NTPHTS, NTPHTS_NCGC, NIEHS, EPA, DSSTox, MLSMR, MLSCN, NIH Roadmap, qHTS, NCGC
Consider `CC(=O)OC(C)C`, for which the result was inactive.
In the case of `CC(C)N(C)C`, the outcome was inactive.
As for `CCCC=O`, the result was inactive.
For `Cc1ccccc1C(=O)O` the value was “inactive”; for `CCCCC(=O)N(C)C`, “inactive”; for `COc1ccc(N=[N+]([O-])c2ccc(OC)cc2)cc1`, “inactive”.
Turning to `C[C@@H]1CC2(OC[C@]3(C)O[C@H]23)O[C@H]2C[C@@]3(C)[C@@H]4CC[C@H]5C(C)(C)C(O[C@@H]6OC[C@@H](O)[C@H](O)[C@H]6O)CC[C@@]56C[C@@]46CC[C@]3(C)[C@@H]12` (stereo not given in full), the molecule was classed as inactive.
For `CN(C)c1cccc(O)c1` the value was “inactive”; for `COc1ccc(N)c(C)c1`, “inactive”; for `CC(=O)OC(C)=O`, “inactive”.
For `CC(=O)CCc1ccccc1` the value was “inactive”.
In the case of `C=CC(=O)OCCCC` it was “inactive”.
Regarding `CC(C)Cc1nccs1`, the outcome was inactive.
As to `C=CCn1c(=O)n(CC=C)c(=O)n(CC=C)c1=O`, the call was inactive.
For `CC(C)(O)C(=O)O` the value was “inactive”.
As to `C1CCOC1`, the result was inactive.
In the case of `C1CCCC1` it was “inactive”; in that of `Cc1c(C(=O)O)cccc1[N+](=O)[O-]`, “inactive”.
In the case of `CCCCCO` it was “inactive”; in that of `Cc1ccc2ccccc2c1[N+](=O)[O-]`, “inactive”.
In the case of `O=Cc1ccccc1Cl` it was “inactive”.
Take `CC(=O)CC(C)C`: the call was inactive.
In the case of `C1COC1`, the molecule was called inactive.
Regarding `CCc1ccccc1O`, the molecule was classed as inactive.
In the case of `Cc1ccc(C)c(O)c1` it was “inactive”; in that of `CCCOCC(C)OCC(C)O` (stereo not given), “inactive”; in that of `CCCCCCC(=O)O`, “inactive”.
Turning to `CCCCOCCOCCOCCCC`, the outcome was inactive.
As to `NC(N)=S`, the call was inactive.
For `COC(=O)CC#N` the value was “inactive”.
With `CC(CCl)OC(C)CCl` (stereo not given), the molecule was called inactive.
For `CC=C(Cl)Cl` the value was “inactive”; for `CC1(N)CCC(C(C)(C)N)CC1` (stereo not given), “inactive”; for `CC(=O)C1(C)CC2=C(CCCC2(C)C)CC1C` (stereo not given), “inactive”.
Take `O=[N+]([O-])c1ccc2nc[nH]c2c1`: the result was inactive.
In the case of `O=Cc1ccc(C(=O)O)cc1` it was “inactive”.
In the case of `CC/C=C/C#N` it was “inactive”.
In the case of `O=C(O)c1c(Cl)cccc1Cl` it was “inactive”; in that of `Cc1cc(C)cc(O)c1`, “inactive”.
In the case of `Cc1cc(C2(c3cc(C)c(O)cc3C)OS(=O)(=O)c3ccccc32)c(C)cc1O`, the result was inactive.
